Assay in all cases: PBM; 200 nM protein, PBS
What all share (details): dsDNA, one strand shown

Experiment [1] has as its target NKX2-5 (Homo sapiens, UniProt P52952 125-210, R139K).
Experiment [2] addresses NKX2-5 (Homo sapiens, UniProt P52952 125-210).
The target in experiment [3] is HOXD13 (Homo sapiens, UniProt P35453 263-343, T313R).
For experiment [4], the target named is NKX3-2 (Homo sapiens, UniProt P78367 192-278, P234S).
Experiment [5] concerns the target NKX3-2 (Homo sapiens, UniProt P78367 192-278).
The target of experiment [6] is HOXD13 (Homo sapiens, UniProt P35453 263-343).
HOXD13 (Homo sapiens, UniProt P35453 263-343), sequence (P35453 263-343): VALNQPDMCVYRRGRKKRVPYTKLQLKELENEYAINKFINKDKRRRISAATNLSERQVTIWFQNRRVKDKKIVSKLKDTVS
Experiment [7] concerns the target HOXD13 (Homo sapiens, UniProt P35453 263-343, T313A).

The values that follow come from PMC11006913.

HOXD13 (Homo sapiens, UniProt P35453 263-343, T313A), sequence (P35453 263-343 T313A): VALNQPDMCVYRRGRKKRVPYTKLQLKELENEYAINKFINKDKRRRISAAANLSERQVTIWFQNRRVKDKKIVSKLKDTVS
NKX3-2 (Homo sapiens, UniProt P78367 192-278), sequence (P78367 192-278): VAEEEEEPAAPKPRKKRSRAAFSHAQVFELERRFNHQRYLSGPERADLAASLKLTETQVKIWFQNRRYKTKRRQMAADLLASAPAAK
NKX3-2 (Homo sapiens, UniProt P78367 192-278, P234S), sequence (P78367 192-278 P234S): as the sequence (P78367 192-278) above, with P43S counted along it
HOXD13 (Homo sapiens, UniProt P35453 263-343, T313R), sequence (P35453 263-343 T313R): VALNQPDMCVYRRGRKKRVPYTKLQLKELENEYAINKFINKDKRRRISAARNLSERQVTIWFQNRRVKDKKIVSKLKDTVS
NKX2-5 (Homo sapiens, UniProt P52952 125-210), sequence (P52952 125-210): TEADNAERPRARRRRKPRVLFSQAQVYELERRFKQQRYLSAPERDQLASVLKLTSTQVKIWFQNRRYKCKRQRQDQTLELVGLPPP
NKX2-5 (Homo sapiens, UniProt P52952 125-210, R139K), sequence (P52952 125-210 R139K): as the sequence (P52952 125-210) above, with R15K counted along it

With AATAGTCT, the binding signal in experiment [1] was 10.6 upbm affinity estimate (log intensity, higher = more binding, comparable within an allelic series); in experiment [2], 10.7 upbm affinity estimate (log intensity, higher = more binding, comparable within an allelic series).

For the sequence AGCCACTC, the binding signal is 11.6 upbm affinity estimate (log intensity, higher = more binding, comparable within an allelic series) in experiment [1] and 11.5 upbm affinity estimate (log intensity, higher = more binding, comparable within an allelic series) in experiment [2].

ATTAATTG: in experiment [3], the binding signal is 10.7 upbm affinity estimate (log intensity, higher = more binding, comparable within an allelic series).

For the sequence CGGCGTAC, the binding signal is 8.9 upbm affinity estimate (log intensity, higher = more binding, comparable within an allelic series) in experiment [1] and 8.89 upbm affinity estimate (log intensity, higher = more binding, comparable within an allelic series) in experiment [2].

Turning to GCCGACCC, the binding signal in experiment [1] was 8.84 upbm affinity estimate (log intensity, higher = more binding, comparable within an allelic series); in experiment [2], 8.81 upbm affinity estimate (log intensity, higher = more binding, comparable within an allelic series).

With CTGCCGCC, the binding signal in experiment [1] was 8.73 upbm affinity estimate (log intensity, higher = more binding, comparable within an allelic series); in experiment [2], 8.63 upbm affinity estimate (log intensity, higher = more binding, comparable within an allelic series).

For the sequence CCGAGCCA, the binding signal was 9.01 upbm affinity estimate (log intensity, higher = more binding, comparable within an allelic series) in experiment [1] and 9.05 upbm affinity estimate (log intensity, higher = more binding, comparable within an allelic series) in experiment [2].

Turning to CCGCAGTC, the binding signal was 8.8 upbm affinity estimate (log intensity, higher = more binding, comparable within an allelic series) in experiment [1] and 8.72 upbm affinity estimate (log intensity, higher = more binding, comparable within an allelic series) in experiment [2].

Take CCCTTAAC: the binding signal is 10.9 upbm affinity estimate (log intensity, higher = more binding, comparable within an allelic series) in experiment [1] and 10.8 upbm affinity estimate (log intensity, higher = more binding, comparable within an allelic series) in experiment [2].

Take GCCGGCAA: the binding signal in experiment [1] is 9.18 upbm affinity estimate (log intensity, higher = more binding, comparable within an allelic series); in experiment [2] it was 8.86 upbm affinity estimate (log intensity, higher = more binding, comparable within an allelic series).

Regarding GCTAATTA, the binding signal is 11.7 upbm affinity estimate (log intensity, higher = more binding, comparable within an allelic series) in experiment [4] and 11.7 upbm affinity estimate (log intensity, higher = more binding, comparable within an allelic series) in experiment [5].

In the case of AATTAATA, the binding signal in experiment [3] is 10.9 upbm affinity estimate (log intensity, higher = more binding, comparable within an allelic series); in experiment [6] it was 11.7 upbm affinity estimate (log intensity, higher = more binding, comparable within an allelic series); in experiment [7] it was 11.7 upbm affinity estimate (log intensity, higher = more binding, comparable within an allelic series).

With ATTAATGA, the binding signal in experiment [3] is 10.7 upbm affinity estimate (log intensity, higher = more binding, comparable within an allelic series); in experiment [6] it was 11.9 upbm affinity estimate (log intensity, higher = more binding, comparable within an allelic series); in experiment [7], 11.7 upbm affinity estimate (log intensity, higher = more binding, comparable within an allelic series).

In the case of CGGGTGGC, the binding signal in experiment [1] was 8.45 upbm affinity estimate (log intensity, higher = more binding, comparable within an allelic series); in experiment [2], 8.57 upbm affinity estimate (log intensity, higher = more binding, comparable within an allelic series).

Regarding ATTAATTA, the binding signal in experiment [3] was 10.8 upbm affinity estimate (log intensity, higher = more binding, comparable within an allelic series); in experiment [6] it was 11.8 upbm affinity estimate (log intensity, higher = more binding, comparable within an allelic series); in experiment [7], 11.6 upbm affinity estimate (log intensity, higher = more binding, comparable within an allelic series).

With ATACTCCA, the binding signal in experiment [1] was 10.6 upbm affinity estimate (log intensity, higher = more binding, comparable within an allelic series); in experiment [2], 10.4 upbm affinity estimate (log intensity, higher = more binding, comparable within an allelic series).

On to ACCAGGGC, for which the binding signal in experiment [1] is 8.76 upbm affinity estimate (log intensity, higher = more binding, comparable within an allelic series); in experiment [2] it was 8.77 upbm affinity estimate (log intensity, higher = more binding, comparable within an allelic series).

Regarding GGTAATTA, the binding signal in experiment [4] was 11.7 upbm affinity estimate (log intensity, higher = more binding, comparable within an allelic series); in experiment [5], 11.7 upbm affinity estimate (log intensity, higher = more binding, comparable within an allelic series).

As to ACACTCTG, the binding signal was 10.6 upbm affinity estimate (log intensity, higher = more binding, comparable within an allelic series) in experiment [1] and 10.5 upbm affinity estimate (log intensity, higher = more binding, comparable within an allelic series) in experiment [2].

As to CTAATTAA, the binding signal is 10.8 upbm affinity estimate (log intensity, higher = more binding, comparable within an allelic series) in experiment [3]; 11.8 upbm affinity estimate (log intensity, higher = more binding, comparable within an allelic series) in experiment [6]; 11.6 upbm affinity estimate (log intensity, higher = more binding, comparable within an allelic series) in experiment [7].

Consider AATCTTGA, for which the binding signal was 10.5 upbm affinity estimate (log intensity, higher = more binding, comparable within an allelic series) in experiment [1] and 10.5 upbm affinity estimate (log intensity, higher = more binding, comparable within an allelic series) in experiment [2].

Turning to TAATTAAA, the binding signal in experiment [3] was 10.8 upbm affinity estimate (log intensity, higher = more binding, comparable within an allelic series); in experiment [6] it was 11.8 upbm affinity estimate (log intensity, higher = more binding, comparable within an allelic series); in experiment [7], 11.7 upbm affinity estimate (log intensity, higher = more binding, comparable within an allelic series).

For GTTAATTA, the binding signal was 10.7 upbm affinity estimate (log intensity, higher = more binding, comparable within an allelic series) in experiment [3] and 11.6 upbm affinity estimate (log intensity, higher = more binding, comparable within an allelic series) in experiment [7].

As for CGCGAGCC, the binding signal in experiment [1] is 8.97 upbm affinity estimate (log intensity, higher = more binding, comparable within an allelic series); in experiment [2] it was 8.93 upbm affinity estimate (log intensity, higher = more binding, comparable within an allelic series).

Consider TAATTATA, for which, in experiment [3], the binding signal is 10.7 upbm affinity estimate (log intensity, higher = more binding, comparable within an allelic series).

With CTAATTGA, the binding signal in experiment [4] was 11.5 upbm affinity estimate (log intensity, higher = more binding, comparable within an allelic series); in experiment [5], 11.6 upbm affinity estimate (log intensity, higher = more binding, comparable within an allelic series).
